Values joined by “and” are separate entries in the source; they are usually repeats but may differ in a detail not shown here. Identical values can stand only once. The panel holds about 83,000 compounds, 20% with a hit somewhere; the sample as a whole holds those more often.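 Activity criterion: percent growth below 10, measured after cells in 96-well plates were exposed to a single compound concentration for 48 hours.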 Active and inactive are the calls of the source.

Holding throughout (test): NCI-60 one-dose screen, 48 h (100 = growth as untreated, 0 = no growth, -100 = all killed)
Details in all cases: 10 µM unless noted

The subject of test [1] is SR leukemia.
Test [2] has as its system RPMI-8226 leukemia.
The test system of test [3] is OVCAR-8 ovarian.
The test system of test [4] is OVCAR-5 ovarian.
Test [5] has as its system SK-OV-3 ovarian.
Test [6] deals with IGROV1 ovarian.
Test [7] deals with OVCAR-3 ovarian.
The test system of test [8] is HS 578T breast.
For test [9], the system named is NCI/ADR-RES ovarian.
Test [10] deals with OVCAR-4 ovarian.

`O=S(=O)(Nc1cc(Sc2cccc3cccnc23)c(O)c2ccccc12)c1ccc(F)cc1`: the growth in test [1] was 4.77% (active); in [2], -12.8% (active); in [3] it was 5.74% (active); in test [4] it was 38.9% (inactive); in [5] it was 50.8% (inactive); in test [6], 1.46% (active). In addition, the figures for the growth in test [7], in [8] and in test [9] were -87.6% (active), 50% (inactive) and 3.32% (active), respectively.

Regarding `Cc1ccc(Nc2nc(-c3cc(O)c(C)c(C)c3O)cs2)cc1`, the growth is 70.3% (inactive) in test [1]; 77.5% (inactive) in test [2]; 84.1% (inactive) in test [3]; 109% (inactive) in test [4]; 105% (inactive) in test [5]; 92.9% (inactive) in test [6]. Moreover, the growth was 104% (inactive) in test [7], 97.9% (inactive) in test [8] and 73% (inactive) in test [9].

Take `C/C=C(/C)C(=O)O[C@@H]1CC(C)(C)CC2C34OC(=O)[C@@]21CC[C@@]3(C)[C@]1(C)CCC2C(C)(C)C(=O)CC[C@]2(C)C1C[C@@H]4Cl` (stereo partly specified): the growth in [1] was 108% (inactive); in test [2], 91% (inactive); in test [3] it was 96% (inactive); in test [4] it was 95.9% (inactive); in test [5] it was 99.7% (inactive); in test [6], 96.8% (inactive). The growth is 115% (inactive) in [7], 99.8% (inactive) in test [8] and 106% (inactive) in test [9].

As to `S=c1nc(CS)[nH]c2ccccc12`, the growth was 101% (inactive) in [1]; 102% (inactive) in test [2]; 90.9% (inactive) in test [3]; 102% (inactive) in test [4]; 100% (inactive) in test [5]; 85.7% (inactive) in [6]. Besides, the growth in test [7] was 106% (inactive); in [8], 94.1% (inactive); in test [9], 101% (inactive).

`O=Nc1c(O)ccc2ccccc12`: the growth in test [1] is 23.6% (inactive) and 87.6% (inactive); in test [2], 37.8% (inactive) and 79.9% (inactive); in [3], -3.35% (active) and 93% (inactive); in [4] it was 70.1% (inactive) and 112% (inactive); in [10], 19% (inactive) and 89% (inactive); in test [6] it was 51.5% (inactive) and 42% (inactive). Moreover, the growth is 1.11% (active) and 81% (inactive) in [7]; 54% (inactive) and 112% (inactive) in [8]; 6.43% (active) and 97.7% (inactive) in [9].

`CCCN1C(=O)/C(=c2\sc3n(c2=O)NC2C(N=3)N(CC)C(=O)N2CC)c2ccccc21` (stereo unspecified): the growth in [1] was 30.6% (inactive); in test [2], 45.5% (inactive); in test [3], 35.7% (inactive); in test [4], 39.6% (inactive); in test [10], 63% (inactive); in test [6] it was 38.9% (inactive). The values for the growth in [7], in [8] and in test [9] were 9.19% (active), 27.8% (inactive) and 8.06% (active), respectively.

On to `COCCOc1cc2ncnc(N3CCN(S(=O)(=O)c4ccccc4Cl)CC3)c2cc1OCCOC`, for which the growth in test [1] is 22% (inactive); in test [2], 82.5% (inactive); in [3], 93.9% (inactive); in test [4] it was 102% (inactive); in [5], 104% (inactive); in [6] it was 89.7% (inactive). In addition, the growth was 91.5% (inactive) in test [7], 93.5% (inactive) in test [8] and 66.9% (inactive) in test [9].

With `CC(=NCc1ccccc1)c1ccc(O)cc1O`, the growth in test [1] was 93.5% (inactive); in [2], 96.6% (inactive); in [3], 103% (inactive); in test [4] it was 104% (inactive); in [5], 103% (inactive); in test [6], 105% (inactive). For the same molecule, the results for the growth in test [7], in test [8] and in [9] were 103% (inactive), 112% (inactive) and 98.4% (inactive), respectively.

Turning to `C=C1C(=O)O[C@H]2[C@H]1CC/C(COC(=O)NCCCCNC(=O)OC/C1=C/CC[C@@]3(C)O[C@H]3[C@H]3OC(=O)C(=C)[C@@H]3CC1)=C\CC[C@@]1(C)O[C@@H]21`, the growth is -1.79% (active) in test [1]; -28.3% (active) in [2]; 12.5% (inactive) in [3]; 4.4% (active) in test [4]; 94.2% (inactive) in test [5]; 48.9% (inactive) in test [6]. In addition, the growth in test [7] is -8.75% (active); in test [8] it was 70.5% (inactive); in test [9], 99.5% (inactive).

With `COc1ccc(Cl)cc1Nc1nc(C(F)(F)F)ccc1C(=O)N/N=C/c1ccc(N(C)C)cc1`, the growth was 7.32% (active) in [1]; 108% (inactive) in [2]; 99.8% (inactive) in test [3]; 79.5% (inactive) in [4]; 11.8% (inactive) in test [5]; 96.4% (inactive) in test [6]. Also, the growth is 147% (inactive) in [7], 101% (inactive) in test [8] and 90% (inactive) in test [9].

For the molecule `CCn1cc(C(=O)NN=C2CCCC2)c(=O)c2ccc(C)nc21`, the growth in test [1] was 99.2% (inactive); in [2], 92.7% (inactive); in test [3], 90% (inactive); in test [4], 94% (inactive); in test [10], 83.7% (inactive); in [6], 85% (inactive). In addition, the growth in test [7] is 94.3% (inactive); in test [8] it was 88.8% (inactive); in [9], 89.8% (inactive).

Consider `CC/C(=C(/c1ccc(O)cc1)c1ccc(OCCN2CCCCCC2)cc1)c1ccc(Cl)cc1`, for which the growth in test [1] was -24% (active); in test [2] it was -41.6% (active); in test [3], 83.6% (inactive); in test [4], 75% (inactive); in test [10] it was 87.4% (inactive); in test [6], 77.3% (inactive). Also, the figures for the growth in test [8] and in test [9] were 85.3% (inactive) and 84.5% (inactive), respectively.

In the case of `CC(=O)c1c(C)nc2ccccc2c1/C=C/c1cccc(C)c1`, the growth in test [1] was 23.3% (inactive); in [2], 56% (inactive); in test [3] it was 69.4% (inactive); in [4], 83.6% (inactive); in [10] it was 67.2% (inactive); in test [6], 48.1% (inactive). Besides, the growth was 45.5% (inactive) in test [7], 62.5% (inactive) in test [8] and 29.8% (inactive) in test [9].

The record behind these values is PubChem BioAssay (NCI).
